From the supplement of paper PMC8728848
About 410 targets per protein were measured; listed, in parts, are those with the strongest signals and a random draw of the rest.

Assays:
Experiment in all cases: glycan array binding signal (z-score within array); higher = stronger binding
Settings in all cases: glycan notation: IUPAC condensed, linker removed
Fuc(a1-2)Gal = biological target: Fuc(a1-2)Gal
In short: (§1)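 The binding signal is a Z-score computed within each array. Data were drawn from 3228 arrays in the Consortium for Functional Glycomics database, restricted to those with a known protein sequence. Scores were averaged over arrays of the same protein sequence at different concentrations or buffers, and over linkers, and negative values can be taken as non-binding.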

[1] = biological target: Fuc(a1-2)Gal(b1-3)GalNAc(b1-4)[Neu5Ac(a2-3)]Gal(b1-4)Glc
In short: as §1

[2] = biological target: Fuc(a1-2)Gal(b1-3)[Fuc(a1-4)]GlcNAc(b1-2)Man(a1-3)[Fuc(a1-2)Gal(b1-3)[Fuc(a1-4)]GlcNAc(b1-2)Man(a1-6)]Man(b1-4)GlcNAc(b1-4)[Fuc(a1-6)]GlcNAc(b1-4)[Fuc(a1-6)]GlcNAc
In short: as §1

[3] = biological target: Fuc(a1-2)Gal(b1-4)GlcNAc(b1-2)Man(a1-3)[Fuc(a1-2)Gal(b1-4)GlcNAc(b1-2)Man(a1-6)]Man(b1-4)GlcNAc(b1-4)[Fuc(a1-6)]GlcNAc
In short: as §1

[4] = biological target: Fuc(a1-2)Gal(b1-4)[Fuc(a1-3)]GlcNAc(b1-3)Gal(b1-4)[Fuc(a1-3)]GlcNAc(b1-3)Gal(b1-4)[Fuc(a1-3)]GlcNAc
In short: as §1

[5] = biological target: Fuc(a1-2)[Gal(a1-3)]Gal(b1-4)GlcNAc(b1-2)Man(a1-3)[Fuc(a1-2)[Gal(a1-3)]Gal(b1-4)GlcNAc(b1-2)Man(a1-6)]Man(b1-4)GlcNAc(b1-4)GlcNAc
In short: as §1

[6] = biological target: Fuc(a1-2)[Gal(a1-4)]Gal(b1-4)GlcNAc
In short: as §1

[7] = biological target: Fuc(a1-3)[Gal(b1-4)]GlcNAc
In short: as §1

[8] = biological target: Gal(b1-3)GalNAc(a1-3)[Fuc(a1-2)]Gal(b1-4)Glc
In short: as §1

[9] = biological target: Gal(b1-3)GlcNAc(a1-3)Gal(b1-4)GlcNAc
In short: as §1

[10] = biological target: Gal(b1-3)GlcNAc(b1-3)Gal(b1-4)GlcNAc(b1-3)Gal(b1-4)GlcNAc(b1-2)[Gal(b1-3)GlcNAc(b1-3)Gal(b1-4)GlcNAc(b1-3)Gal(b1-4)GlcNAc(b1-6)]Man(a1-6)[Gal(b1-3)GlcNAc(b1-3)Gal(b1-4)GlcNAc(b1-3)Gal(b1-4)GlcNAc(b1-2)Man(a1-3)]Man(b1-4)GlcNAc(b1-4)[Fuc(a1-6)]GlcNAc
In short: as §1

[11] = biological target: Gal(b1-3)[Fuc(a1-4)]GlcNAc(b1-3)Gal(b1-3)[Fuc(a1-4)]GlcNAc
In short: as §1

[12] = biological target: Gal(b1-3)[Neu5Ac(a2-6)]GlcNAc(b1-4)Gal(b1-4)Glc
In short: as §1

[13] = biological target: Gal(b1-4)GlcNAc(b1-2)[Gal(b1-4)GlcNAc(b1-4)]Man(a1-3)[GlcNAc(b1-4)][Gal(b1-4)GlcNAc(b1-2)[Gal(b1-4)GlcNAc(b1-6)]Man(a1-6)]Man(b1-4)GlcNAc(b1-4)GlcNAc
In short: as §1

[14] = biological target: Gal(b1-4)GlcNAc(b1-3)Gal(b1-3)GlcNAc
In short: as §1

[15] = biological target: Gal(b1-4)GlcNAc(b1-3)Gal(b1-4)GlcNAc(b1-3)Gal(b1-4)GlcNAc
In short: as §1

[16] = biological target: Gal(b1-4)GlcNAc(b1-3)Gal(b1-4)GlcNAc(b1-3)Gal(b1-4)GlcNAc(b1-3)Gal(b1-4)GlcNAc(b1-2)Man(a1-3)[Gal(b1-4)GlcNAc(b1-3)Gal(b1-4)GlcNAc(b1-3)Gal(b1-4)GlcNAc(b1-3)Gal(b1-4)GlcNAc(b1-2)Man(a1-6)]Man(b1-4)GlcNAc(b1-4)[Fuc(a1-6)]GlcNAc
In short: as §1

[17] = biological target: Gal(b1-4)GlcNAc(b1-3)Gal(b1-4)GlcNAc(b1-3)Gal(b1-4)GlcNAc(b1-3)Gal(b1-4)GlcNAc(b1-2)[Gal(b1-4)GlcNAc(b1-3)Gal(b1-4)GlcNAc(b1-3)Gal(b1-4)GlcNAc(b1-3)Gal(b1-4)GlcNAc(b1-6)]Man(a1-6)[Gal(b1-4)GlcNAc(b1-3)Gal(b1-4)GlcNAc(b1-3)Gal(b1-4)GlcNAc(b1-3)Gal(b1-4)GlcNAc(b1-2)Man(a1-3)]Man(b1-4)GlcNAc(b1-4)[Fuc(a1-6)]GlcNAc
In short: as §1

[18] = biological target: Gal(b1-4)GlcNAc(b1-3)Gal(b1-4)GlcNAc(b1-3)Gal(b1-4)GlcNAc(b1-3)Gal(b1-4)GlcNAc(b1-3)Gal(b1-4)GlcNAc(b1-2)Man(a1-3)[Gal(b1-4)GlcNAc(b1-3)Gal(b1-4)GlcNAc(b1-3)Gal(b1-4)GlcNAc(b1-3)Gal(b1-4)GlcNAc(b1-3)Gal(b1-4)GlcNAc(b1-2)Man(a1-6)]Man(b1-4)GlcNAc(b1-4)GlcNAc
In short: as §1

[19] = biological target: Gal(b1-4)GlcNAc(b1-3)Gal(b1-4)GlcNAc(b1-6)[Gal(b1-3)]GalNAc
In short: as §1

[20] = biological target: Gal(b1-4)GlcNAc(b1-3)[Gal(b1-4)GlcNAc(b1-6)]Gal(b1-4)GlcNAc
In short: as §1

Gal3S6S(b1-4)GlcNAc = biological target: Gal3S6S(b1-4)GlcNAc
In short: as §1

Gal6S(b1-3)GlcNAc6S = biological target: Gal6S(b1-3)GlcNAc6S
In short: as §1

Gal6S(b1-4)Glc = biological target: Gal6S(b1-4)Glc
In short: as §1

GalNAc(b1-4)GlcNAc = biological target: GalNAc(b1-4)GlcNAc
In short: as §1

GalNAc3S(b1-4)GlcNAc = biological target: GalNAc3S(b1-4)GlcNAc
In short: as §1

GalNAc3S(b1-4)GlcNAc3S = biological target: GalNAc3S(b1-4)GlcNAc3S
In short: as §1

[21] = biological target: GalNAc3S(b1-4)[Fuc(a1-3)]GlcNAc
In short: as §1

B1: SfaEH (Escherichia coli), Q1RDG5 (protein)
chain: LLCRNNQTGQVFNSGDTSFRVNVSPVVQYDKSISVLDLSQLVSCQNEDSTGQNYDYLKILKGSGFSPALDTKTYGRLDFTSRPTGYARQLPLQFDLQVTEAFYQYGVWKPFPAKLYLYPAPGVFGKVINNGDLLATLYVNKFSTKGQEAGERNFTWRFYATNDVYIQTGTCRVSSNNVKVDLPSYPGGPVTVPLTVRCDQTQSVSYTLSGPVTGSGNTVFANTAASGSGGVGIQLSDNVGPVPAGQPRSLGQVGSSPVSLGLKASYALTGQASPTPGAVQSVINVTFSYN
Question: Which “glycan array binding signal (z-score)” value (Fuc(a1-2)Gal) does the source give for B1 here?
Answer: -0.532

Question: What about the “glycan array binding signal (z-score)” value [1] of the same binder?
Answer: -0.413

Question: And the “glycan array binding signal (z-score)” value [2]?
Answer: 1.21

Question: And the “glycan array binding signal (z-score)” value [3]?
Answer: -0.238

Question: What about the “glycan array binding signal (z-score)” value [4] of the same binder?
Answer: 1.77

Question: What about the “glycan array binding signal (z-score)” value [5] of the same binder?
Answer: -0.531

Question: What about the “glycan array binding signal (z-score)” value [6] of the same binder?
Answer: 0.037

Question: And the “glycan array binding signal (z-score)” value [7]?
Answer: -0.018

Question: What about the “glycan array binding signal (z-score)” value [8] of the same binder?
Answer: -0.503

Question: And the “glycan array binding signal (z-score)” value [9]?
Answer: -0.23

Question: What about the “glycan array binding signal (z-score)” value [10] of the same binder?
Answer: 3.4

Question: What about the “glycan array binding signal (z-score)” value [11] of the same binder?
Answer: 0.274

Question: What about the “glycan array binding signal (z-score)” value [12] of the same binder?
Answer: -0.638

Question: What about the “glycan array binding signal (z-score)” value [13] of the same binder?
Answer: 1.56

Question: And the “glycan array binding signal (z-score)” value [14]?
Answer: 0.732

Question: And the “glycan array binding signal (z-score)” value [15]?
Answer: 0.382

Question: What about the “glycan array binding signal (z-score)” value [16] of the same binder?
Answer: -0.08

Question: What about the “glycan array binding signal (z-score)” value [17] of the same binder?
Answer: 3.01

Question: What about the “glycan array binding signal (z-score)” value [18] of the same binder?
Answer: 2.05

Question: What about the “glycan array binding signal (z-score)” value [19] of the same binder?
Answer: -0.15

Question: And the “glycan array binding signal (z-score)” value [20]?
Answer: 0.131

Question: And the “glycan array binding signal (z-score)” value (Gal3S6S(b1-4)GlcNAc)?
Answer: 2.12

Question: And the “glycan array binding signal (z-score)” value (Gal6S(b1-3)GlcNAc6S)?
Answer: -0.513

Question: And the “glycan array binding signal (z-score)” value (Gal6S(b1-4)Glc)?
Answer: -0.148

Question: And the “glycan array binding signal (z-score)” value (GalNAc(b1-4)GlcNAc)?
Answer: -0.125

Question: And the “glycan array binding signal (z-score)” value (GalNAc3S(b1-4)GlcNAc)?
Answer: -0.199

Question: And the “glycan array binding signal (z-score)” value (GalNAc3S(b1-4)GlcNAc3S)?
Answer: 0.153

Question: And the “glycan array binding signal (z-score)” value [21]?
Answer: 2.28
